Consider 4 compounds from PubChem BioAssay.

The test system of experiment [1] is Wnt5a (protein binding on small-molecule microarray). Description: small molecules binding Wnt5a protein – biophysical, small-molecule microarray, 635/667 nm fluorescence, primary screen (AID 1142).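 Further: fluorescence read at 667 nm with signal to noise per printed feature.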 The settings on record: 635 nm fluorescence, higher = more signal.
A short description of experiment [2]: ATP-based viability of Huh7 replicon cells – cell-based, CellTiter-Glo luminescence, basal, 48 h, cytotoxicity control for HCV replication inhibitor project, primary screen (AID 1143).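 Further: Huh7 hepatoma cells carrying a hepatitis C replication reporter with no stimulus; test concentration not given here.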 The settings on record: higher = more signal, called active from +8 up or from −8 down.
Experiment [3] can be described thus: Pseudomonas biofilm growth suppression – PAO1 strain, BacTiter-Glo luminescence, LB-PBS, primary screen (AID 1144). The settings on record: P. aeruginosa PAO1 biofilm, 12 h, higher = more signal.
A short description of experiment [4]: basal CRE-LacZ reporter activity in PC12 – cell-based, unstimulated, primary screen (AID 1145). The settings on record: no forskolin, luminescence, 4.5 h, higher = more signal, called active from +8 up or from −8 down.
Experiment [5] is described as follows: forskolin-driven CRE-LacZ activity in PC12 – cell-based, CRE-LacZ reporter, forskolin-stimulated, primary screen (AID 1146).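 Further: PC12 cells with 6xCRE LacZ reporter stimulated by forskolin 10 µM; beta-galactosidase reporter signal reflecting CREB driven transcription.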 The settings on record: luminescence, 4.5 h, higher = more signal, called active from +8 up or from −8 down.
For experiment [6], the target named is Streptavidin (Streptomyces avidinii) (UniProt P22629). The experiment in a line: compounds binding control protein streptavidin – biophysical, small-molecule microarray, 635/667 nm fluorescence, artefact control for SMM compound annotation, primary screen (AID 1147).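 Further: signal reflects streptavidin binding to arrayed compounds as a control protein.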 The settings on record: higher = more signal.
Chain of Streptavidin (Streptomyces avidinii) (P22629 whole entry, looked up): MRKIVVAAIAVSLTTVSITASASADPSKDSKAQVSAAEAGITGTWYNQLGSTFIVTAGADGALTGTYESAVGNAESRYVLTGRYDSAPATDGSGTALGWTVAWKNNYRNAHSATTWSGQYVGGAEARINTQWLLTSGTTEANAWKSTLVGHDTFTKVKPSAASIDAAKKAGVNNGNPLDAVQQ
Experiment [7] can be described thus: probe aInhba binding on compound microarray – biochemical, small-molecule microarray, 635/667 nm fluorescence, primary screen (AID 1148).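 Further: score merges 667nm spot fluorescence with signal-to-noise for antibody binding to printed compounds.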 Conditions: higher = more signal.
Experiment [8] deals with Torsin-1A (Homo sapiens) (UniProt O14656). Description: TOR1A wild-type binding on microarray – cell lysate, small-molecule microarray, lysate, 635/667 nm, primary screen (AID 1149). Conditions: COS7 hTOR1A-WT lysate, 635 nm fluorescence, higher = more signal.
Chain of Torsin-1A (Homo sapiens) (O14656 whole entry, looked up): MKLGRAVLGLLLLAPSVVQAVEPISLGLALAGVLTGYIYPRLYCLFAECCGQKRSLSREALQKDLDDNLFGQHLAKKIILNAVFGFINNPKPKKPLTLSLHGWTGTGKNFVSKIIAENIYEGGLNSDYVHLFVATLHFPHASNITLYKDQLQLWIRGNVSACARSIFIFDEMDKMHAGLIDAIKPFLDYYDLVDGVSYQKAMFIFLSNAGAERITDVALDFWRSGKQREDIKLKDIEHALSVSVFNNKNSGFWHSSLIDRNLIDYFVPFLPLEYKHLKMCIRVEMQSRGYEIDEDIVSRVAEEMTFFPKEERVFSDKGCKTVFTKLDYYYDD
Experiment [9] has the same target. Description: torsin A mutant lysate binding on microarrays – cell lysate, small-molecule microarray, COS7 lysate, 635/667 nm fluorescence, primary screen (AID 1150).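 Further: score pools 667 nm emission and signal to noise measuring lysate protein binding.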 The settings on record: COS7 hTOR1A mutant lysate, 635 nm fluorescence, higher = more signal.
Experiment [10] deals with Sonic hedgehog protein (Shh). The experiment in a line: Sonic hedgehog microarray binding compounds – biochemical, small-molecule microarray, 635/667 nm fluorescence, primary screen (AID 1151).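 Further: Shh protein binding to compounds spotted on small-molecule microarray slides; score combines spot fluorescence intensity with signal-to-noise across triplicate slides.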 The settings on record: 635 nm fluorescence, higher = more signal.
Experiment [11] can be described thus: optical density shifts of acrAB sulA E. coli – strain DRC41, OD650, 48 h, E. coli filamentation inducer project, primary screen (AID 1152).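 Further: E. coli MC1000 strain DRC41 lacking acrAB efflux pump and sulA.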 Conditions: higher = more signal, called active from +8 up or from −8 down.
Experiment [12] can be described thus: probe aLefty1 binding on compound microarray – biochemical, small-molecule microarray, 635/667 nm fluorescence, primary screen (AID 1153).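 Further: score merges spot fluorescence with signal-to-noise ratio from the scanned slide images.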 The settings on record: higher = more signal.
Experiment [13] is described as follows: plasmodial surface anion channel blockers, osmotic lysis – cell-based, P. falciparum Indochina, OD700, 1 h, primary screen (AID 1154). The settings on record: P. falciparum Indochina infected RBC osmotic lysis, higher = more signal, called active from +8 up or from −8 down.
The nature of experiment [14]: plasmodial surface anion channel blockers, osmotic lysis – cell-based, P. falciparum Indochina, OD700, 2 h, primary screen (AID 1155).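 Further: lysis reports solute entry through the parasite surface anion channel PSAC.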 Conditions: P. falciparum Indochina infected erythrocytes, higher = more signal, called active from +8 up or from −8 down.
Experiment [15] in a line: changes in parasitized red cell lysis, either direction – P. falciparum Indochina, OD700, 3 h, PSAC antagonist project, primary screen (AID 1156). Conditions: P. falciparum-infected erythrocytes, osmotic lysis, higher = more signal, called active from +8 up or from −8 down.
Experiment [16] can be described thus: plasmodial surface anion channel blockers, osmotic lysis – cell-based, P. falciparum Indochina, OD700, 18 h, primary screen (AID 1157). The settings on record: P. falciparum Indochina infected erythrocytes, osmotic lysis OD700, 18 h; higher = more signal, called active from +8 up or from −8 down.
The nature of experiment [17]: S6 kinase pathway phospho-S6 level changes – cell-based, A549, cytoblot, luminescence, serum-stimulated, primary screen (AID 1158).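 Further: serum-stimulated A549 lung adenocarcinoma cells; signal is phosphorylated S6 detected by cytoblot immunostaining with HRP secondary.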 The settings on record: 5 h, higher = more signal.
Experiment [18] concerns the target NADPH oxidase 2 (Homo sapiens) (UniProt P04839). Description: compounds shifting NOX2 Amplex Red fluorescence – cell-based, HEK293-NOX2, PMA-stimulated, NOX inhibitor project, primary screen (AID 1159). Further: test concentration not given here. Conditions: 45 min, higher = more signal, called active from +8 up or from −8 down.
Experiment [19] has as its target NADPH oxidase 4 (Homo sapiens) (UniProt Q9NPH5). Description: compounds shifting NOX4 Amplex Red fluorescence – cell-based, HEK293-NOX4, tetracycline-induced, NOX inhibitor project, primary screen (AID 1160). The settings on record: HEK293-NOX4, Amplex Red H2O2 fluorescence, 45 min; higher = more signal, called active from +8 up or from −8 down.
Experiment [20] deals with NADPH oxidase 5 (Homo sapiens) (UniProt Q96PH1). The experiment in a line: compounds shifting NOX5 Amplex Red fluorescence – cell-based, HEK293-NOX5, NOX inhibitor project, primary screen (AID 1161). The settings on record: HEK293-NOX5, ionomycin, 45 min, higher = more signal.
Chain of NADPH oxidase 5 (Homo sapiens) (Q96PH1 whole entry, looked up): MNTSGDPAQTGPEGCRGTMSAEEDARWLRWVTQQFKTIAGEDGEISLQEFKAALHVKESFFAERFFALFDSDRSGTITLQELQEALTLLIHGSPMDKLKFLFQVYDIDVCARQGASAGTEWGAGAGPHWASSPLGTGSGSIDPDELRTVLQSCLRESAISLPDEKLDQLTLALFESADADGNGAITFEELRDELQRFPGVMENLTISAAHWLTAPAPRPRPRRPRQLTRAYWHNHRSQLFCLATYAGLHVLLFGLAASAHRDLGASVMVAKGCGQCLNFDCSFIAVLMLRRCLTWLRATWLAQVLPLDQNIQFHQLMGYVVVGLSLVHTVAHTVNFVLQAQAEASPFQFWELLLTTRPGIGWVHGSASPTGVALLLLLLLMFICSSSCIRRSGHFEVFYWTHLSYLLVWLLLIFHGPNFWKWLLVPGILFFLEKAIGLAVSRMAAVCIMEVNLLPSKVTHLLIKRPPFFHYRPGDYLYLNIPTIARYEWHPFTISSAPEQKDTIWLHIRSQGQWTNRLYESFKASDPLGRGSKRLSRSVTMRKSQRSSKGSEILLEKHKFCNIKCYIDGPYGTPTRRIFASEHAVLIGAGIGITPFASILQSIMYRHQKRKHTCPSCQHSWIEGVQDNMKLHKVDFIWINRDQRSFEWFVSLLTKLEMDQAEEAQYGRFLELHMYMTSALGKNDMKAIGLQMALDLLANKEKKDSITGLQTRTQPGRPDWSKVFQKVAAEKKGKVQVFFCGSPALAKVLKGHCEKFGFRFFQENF

Activity calls are given as the source filed them. Unless noted, how the calls were made is not given here.

Chain of NADPH oxidase 2 (Homo sapiens) (P04839 whole entry, looked up): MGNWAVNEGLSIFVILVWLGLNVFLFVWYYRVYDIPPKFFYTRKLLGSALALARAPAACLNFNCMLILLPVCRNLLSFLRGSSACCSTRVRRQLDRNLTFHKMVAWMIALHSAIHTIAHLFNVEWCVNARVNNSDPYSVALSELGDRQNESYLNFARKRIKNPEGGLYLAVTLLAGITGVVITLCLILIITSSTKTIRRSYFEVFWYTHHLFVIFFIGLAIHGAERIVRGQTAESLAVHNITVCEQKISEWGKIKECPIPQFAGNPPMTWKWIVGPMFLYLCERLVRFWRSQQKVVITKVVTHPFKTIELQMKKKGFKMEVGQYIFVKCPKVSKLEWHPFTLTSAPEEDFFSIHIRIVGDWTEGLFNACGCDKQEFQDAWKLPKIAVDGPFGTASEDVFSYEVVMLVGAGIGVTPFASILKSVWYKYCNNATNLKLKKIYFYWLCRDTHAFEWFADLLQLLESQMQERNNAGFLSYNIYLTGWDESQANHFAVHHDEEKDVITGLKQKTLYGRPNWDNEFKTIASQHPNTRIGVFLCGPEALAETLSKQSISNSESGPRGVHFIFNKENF
Chain of NADPH oxidase 4 (Homo sapiens) (Q9NPH5 whole entry, looked up): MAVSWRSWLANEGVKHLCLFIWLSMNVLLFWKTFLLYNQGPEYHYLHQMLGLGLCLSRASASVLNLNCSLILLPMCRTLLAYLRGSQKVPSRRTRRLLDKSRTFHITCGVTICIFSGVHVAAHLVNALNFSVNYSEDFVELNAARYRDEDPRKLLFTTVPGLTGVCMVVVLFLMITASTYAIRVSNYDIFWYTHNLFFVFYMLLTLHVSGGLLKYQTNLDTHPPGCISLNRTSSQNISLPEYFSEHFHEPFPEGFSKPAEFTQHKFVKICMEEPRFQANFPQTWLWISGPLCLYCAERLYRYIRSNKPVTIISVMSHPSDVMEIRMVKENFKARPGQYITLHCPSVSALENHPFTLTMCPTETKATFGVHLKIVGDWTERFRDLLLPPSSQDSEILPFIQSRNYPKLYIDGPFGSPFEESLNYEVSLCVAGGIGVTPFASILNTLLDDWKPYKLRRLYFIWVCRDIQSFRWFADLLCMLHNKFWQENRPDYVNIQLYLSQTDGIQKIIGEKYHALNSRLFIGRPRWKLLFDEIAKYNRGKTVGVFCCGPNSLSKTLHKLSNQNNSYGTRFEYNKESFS

Take `COC(=O)[C@@]1(Cc2ccc(OC)cc2)[C@H]2c3cc(C(=O)N(C)C)n(Cc4ccc(C)c(F)c4F)c3C[C@H]2CN1C(=O)c1ccccc1`: the composite z-score in experiment [1] was 0.109; in [6] it was 0.569; in experiment [7], 0.0179; with Torsin-1A (Homo sapiens) [8] it was -0.124; in the experiment with Torsin-1A (Homo sapiens) [9] it was -0.0724; in [10], -1.09. In experiment [12], this compound displayed a composite z-score of 0.187. Moreover, the z-score in experiment [2] was -1.49 (inactive); in [3] it was -0.763 (inactive); in [4], 1.53 (inactive); in experiment [5] it was 1.24 (inactive); in [11], -1.37 (inactive); in [13], 1.76 (inactive). Moreover, the z-score in experiment [14] is -0.0758 (inactive); in experiment [15] it was 0.571 (inactive); in [16], 0.788 (inactive); in experiment [17], 0.0141; in experiment [18], -0.795 (inactive); in experiment [19], -0.522 (inactive). Moreover, the z-score in experiment [20] amounted to 3.23.
For the compound `O=C(N1CCCCC1)[C@@]1(CCS(=O)(=O)c2ccccc2)N=C(c2ccc(OCCCO)cc2)O[C@H]1c1ccccc1`, the composite z-score in experiment [1] was 1.31; in [6], -0.123; in experiment [7], -0.0112; in the experiment with Torsin-1A (Homo sapiens) [8] it was 1.06; in the experiment with Torsin-1A (Homo sapiens) [9], 0.623; in experiment [10], -0.442. Further, the composite z-score in experiment [12] worked out at 0.347. The z-score was -5.06 (inactive) in experiment [2]; -0.725 (inactive) in [3]; 0.909 (inactive) in [4]; -0.516 (inactive) in experiment [5]; 0.646 (inactive) in [11]; 30.1 (active) in [13]. In addition, the z-score in experiment [14] was 24.2 (active); in experiment [15], 2.17 (inactive); in [16], 4.24 (inactive); in [17] it was 2.24; in [18], -4.27 (inactive); in [19], 0.156 (inactive). In experiment [20], the z-score is -4.84.
Take `CC(C)[C@H]1NC(=O)[C@@]23C(=O)N[C@@H](Cc4ccccc4)C2[C@H](C)[C@@]2(C)O[C@H]2C3/C=C/C/C=C\CNC(=O)[C@H](C)NC1=O` (stereo not given in full): the composite z-score in experiment [1] was -0.438; in [6], -1.07; in [7], -0.151; in the experiment with Torsin-1A (Homo sapiens) [8] it was -0.96; with Torsin-1A (Homo sapiens) [9], 0.237; in experiment [10] it was 0.203. For the same compound, in experiment [12], the composite z-score was -0.381. The z-score in experiment [2] was -0.131 (inactive); in experiment [3], 0.0406 (inactive); in [4], 0.306 (inactive); in [5] it was 0.289 (inactive); in experiment [11], -0.629 (inactive); in [13], 3.36 (inactive). Moreover, the z-score in experiment [14] is 0.538 (inactive); in experiment [15] it was 0.386 (inactive); in [16], 0.01 (inactive); in [17], -0.221; in [18] it was 0.813 (inactive); in experiment [19], -0.833 (inactive). In experiment [20], the z-score came out at 0.137.
With `C[C@H]1C2[C@H](Cc3ccccc3)NC(=O)[C@]23C(=O)N[C@H](Cc2ccccc2)C(=O)N[C@@H](Cc2ccccc2)C(=O)NC/C=C\C/C=C/C3[C@@H]2O[C@]12C` (stereo not given in full), the composite z-score in experiment [1] was 0.0327; in [6], -0.214; in [7], 0.173; in the experiment with Torsin-1A (Homo sapiens) [8], -0.0236; with Torsin-1A (Homo sapiens) [9], 0.147; in experiment [10], 1.65. Further, the composite z-score in [12] came out at 0.305. In addition, the z-score in experiment [2] is -3.18 (inactive); in experiment [3], 0.593 (inactive); in [4] it was 0.311 (inactive); in [5] it was -1.85 (inactive); in experiment [11], 0.839 (inactive); in [13] it was 3.27 (inactive). For the same compound, the z-score in experiment [14] is 0.358 (inactive); in [15] it was -0.0925 (inactive); in experiment [16], 0.0094 (inactive); in [17] it was 0.654; in experiment [18] it was 0.453 (inactive); in experiment [19], 1.1 (inactive). Moreover, in [20], the z-score is 1.26.
